From PubChem BioAssay (NCATS)
Where “and” joins values, the source holds several entries; their conditions need not be identical. Equal entries are not always repeated. Results filed as inconclusive are left out. Calls of active or inactive are those of the source. Unless noted, calls come from the whole dose curve.

How the values were obtained:
[1] = target: Lysosomal acid glucosylceramidase (Homo sapiens) (UniProt P04062); experiment: Glucocerebrosidase-p2 (AID 348; in the data active = potency below about 10 µM; note: potency is the fitted concentration of half-maximal effect); details: purified GBA, blue fluorogenic substrate, 40 min
Lysosomal acid glucosylceramidase (Homo sapiens), sequence (P04062 whole entry, looked up): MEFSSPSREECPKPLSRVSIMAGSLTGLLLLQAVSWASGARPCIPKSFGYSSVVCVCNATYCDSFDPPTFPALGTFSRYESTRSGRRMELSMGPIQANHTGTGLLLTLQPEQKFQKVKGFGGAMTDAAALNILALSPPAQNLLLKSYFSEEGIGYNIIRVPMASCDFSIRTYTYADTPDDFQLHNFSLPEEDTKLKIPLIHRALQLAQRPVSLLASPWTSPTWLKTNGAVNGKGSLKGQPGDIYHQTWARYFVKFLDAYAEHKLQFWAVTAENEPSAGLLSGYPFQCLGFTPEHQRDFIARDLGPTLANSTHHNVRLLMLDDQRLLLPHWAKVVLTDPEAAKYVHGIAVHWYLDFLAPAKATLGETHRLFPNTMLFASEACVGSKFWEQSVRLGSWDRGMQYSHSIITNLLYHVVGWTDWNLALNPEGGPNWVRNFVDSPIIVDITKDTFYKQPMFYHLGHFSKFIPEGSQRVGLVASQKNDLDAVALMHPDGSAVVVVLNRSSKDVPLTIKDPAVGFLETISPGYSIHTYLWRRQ
Method in brief: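 Normal human glucocerebrosidase (0.2 nM) with blue fluorogenic substrate (80 uM final) in citrate/phosphate pH 5.9 with 10mM sodium taurocholate, 0.01% tween-20; 40 min RT, NaOH/glycine stop; fluorescence Ex 365/Em 440; AC50 from a titration from 0.6 nM upwards.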

[2] = AP1 Signaling Pathway (AID 357; active = well fitted curve in either direction with a large enough effect, not every such curve was filed as active;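 note: ME-180 reporter cells stimulated with EGF at its EC50 level; % is set by controls: 0 for no effect and ±100 for the full control effect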); details: ME-180 (cervical carcinoma) AP-1-bla reporter, EGF-induced, beta-lactamase ratio, 5 h; at 7.69 µM (top of the series) unless noted
Method in brief: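 First, ME-180 AP-1-bla cells were cultured overnight at 37 °C in low-serum Opti-MEM. Next, titrated compounds with EC50 EGF were incubated 5 hours. Finally, CCF4 was added for 2.5 hours and the 460/530 nm ratio recorded.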

[3] = target: Glucocorticoid receptor (Homo sapiens) (UniProt P04150); experiment: GR-EFC Redistribution (AID 451); details: CHO-K1 GR-EFC translocation, beta-gal luminescence, 2 h; note: potency is the fitted concentration of half-maximal effect
Glucocorticoid receptor (Homo sapiens), sequence (P04150 whole entry, looked up, the tested form may be a part): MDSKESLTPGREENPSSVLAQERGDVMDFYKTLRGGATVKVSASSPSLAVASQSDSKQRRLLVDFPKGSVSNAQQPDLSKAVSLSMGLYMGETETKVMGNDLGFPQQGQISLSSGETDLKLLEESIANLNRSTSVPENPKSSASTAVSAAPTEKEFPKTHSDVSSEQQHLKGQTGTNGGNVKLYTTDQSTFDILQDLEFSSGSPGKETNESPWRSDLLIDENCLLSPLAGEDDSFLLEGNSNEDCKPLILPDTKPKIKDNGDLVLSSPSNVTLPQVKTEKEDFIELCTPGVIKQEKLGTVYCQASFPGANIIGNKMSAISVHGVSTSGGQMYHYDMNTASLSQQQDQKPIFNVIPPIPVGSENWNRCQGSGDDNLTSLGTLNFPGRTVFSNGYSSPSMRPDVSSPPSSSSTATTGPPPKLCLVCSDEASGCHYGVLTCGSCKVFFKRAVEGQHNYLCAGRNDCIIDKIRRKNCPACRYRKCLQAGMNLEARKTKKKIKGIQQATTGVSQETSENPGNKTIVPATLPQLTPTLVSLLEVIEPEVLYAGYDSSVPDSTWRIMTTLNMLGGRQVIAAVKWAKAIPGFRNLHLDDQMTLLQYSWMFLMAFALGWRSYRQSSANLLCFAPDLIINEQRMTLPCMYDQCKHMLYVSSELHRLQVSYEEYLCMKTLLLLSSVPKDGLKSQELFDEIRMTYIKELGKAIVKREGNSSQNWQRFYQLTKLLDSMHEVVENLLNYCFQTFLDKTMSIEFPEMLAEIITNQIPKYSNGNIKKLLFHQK
Method in brief: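 CHO-K1 cells stably expressing nuclear-localized β-gal enzyme acceptor and GR fused C-terminally to the enzyme donor fragment; ligand-driven nuclear translocation restores β-gal by complementation. Compounds titrated up to 46 uM final, 2 h at 37 °C; luminescence read.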

[4] = Cell Viability - SK-N-SH (AID 435); details: SK-N-SH neuroblastoma cell viability qHTS;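 note: potency is the fitted concentration of half-maximal effect; compound exposure lasted 40 h at 37 °C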
Method in brief: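 Cells seeded at 1500 per well and incubated 5 hr at 37 °C. Compound added, then 40 hr at 37 °C. CellTiter-Glo added, 20 min at room temperature, luminescence read.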

[5] = Cell Viability - LYMP1-002 - Assay at 40 hr (AID 994; active = well fitted curve in the direction sought with a large enough effect; an effect the other way counts as inactive or inconclusive;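 note: 0% = DMSO only and full inhibition = 92 µM tetraoctylammonium bromide; nearly all actives have a fitted effect of over 60% in size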); details: LYMP1-002 lymphoblastoid cell viability; series mostly up to 92.2 µM
Method in brief: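 qHTS cytotoxicity; 2500 cells/well, 5 hr 37 C settle, compound 40 hr 37 C. CellTiter-Glo, 30 min RT, luminescence (ATP). Concentration-response, Hill fit → AC50. Pos. ctrl tetraoctylammonium bromide.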

[6] = target: Glucocorticoid receptor (Homo sapiens) (UniProt P04150); experiment: qHTS assay for small molecule agonists of glucocorticoid receptor signaling (AID 588532; active = well fitted curve in the direction sought with a large enough effect in the signal ratio, with a control signal flat; the % refers to the signal ratio;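 note: 100% = dexamethasone at 0.1 µM and 0% = DMSO only wells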); details: HeLa MMTV-bla, beta-lactamase ratio, agonist, 18 h; stronger effect = higher value; percent of dexamethasone control, DMSO zero
Method in brief: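 Titration series, up to 92 uM, applied to GRE-bla HeLa cells for 18 h at 37 C. Detection by CCF4 FRET substrate after 2 h at RT.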

[7] = target: Glucocorticoid receptor (Homo sapiens) (UniProt P04150); experiment: qHTS assay for small molecule antagonists of glucocorticoid receptor signaling (AID 588533; active = well fitted inhibition curve with a large enough effect in the signal ratio, with a control signal flat, not every such curve was filed as active; the % refers to the signal ratio;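 note: cells stimulated with 2 nM dexamethasone as agonist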; note: potency is the fitted concentration of half-maximal effect); details: HeLa MMTV-bla, GRE beta-lactamase ratio, antagonist mode, 18 h; series mostly up to 76.8 µM
Method in brief: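 Antagonist-mode qHTS: compound titrations added to GRE-bla HeLa cells, then dexamethasone 2 nM final; 18 h, 37 C. CCF4 FRET fluorescence normalized to dexamethasone and DMSO; IC50 from Hill fit.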

[8] = qHTS assay for small molecule antagonists of peroxisome proliferator-activated receptor delta signaling (AID 588535; active = well fitted inhibition curve with a large enough effect in the signal ratio, with a control signal flat, not every such curve was filed as active; the % refers to the signal ratio;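 for max response: cells co-treated with a PPAR-delta agonist as stimulator during compound exposure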); details: HEK293T PPARd-UAS-bla, beta-lactamase FRET ratio, 18 h; 460 nm channel
Method in brief: (§1)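 Compounds tested in titration on PPAR-delta-UAS-bla HEK293T cells grown in charcoal/dextran-stripped serum (2%); beta-lactamase activity read via CCF4 emission at 460 and 530 nm.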

[9] = target: Peroxisome proliferator-activated receptor delta (Homo sapiens) (UniProt Q03181); experiment: as above; details: HEK293T PPARd-UAS-bla, beta-lactamase FRET ratio, 18 h; series mostly up to 76.7 µM
Peroxisome proliferator-activated receptor delta (Homo sapiens), sequence (Q03181 whole entry, looked up): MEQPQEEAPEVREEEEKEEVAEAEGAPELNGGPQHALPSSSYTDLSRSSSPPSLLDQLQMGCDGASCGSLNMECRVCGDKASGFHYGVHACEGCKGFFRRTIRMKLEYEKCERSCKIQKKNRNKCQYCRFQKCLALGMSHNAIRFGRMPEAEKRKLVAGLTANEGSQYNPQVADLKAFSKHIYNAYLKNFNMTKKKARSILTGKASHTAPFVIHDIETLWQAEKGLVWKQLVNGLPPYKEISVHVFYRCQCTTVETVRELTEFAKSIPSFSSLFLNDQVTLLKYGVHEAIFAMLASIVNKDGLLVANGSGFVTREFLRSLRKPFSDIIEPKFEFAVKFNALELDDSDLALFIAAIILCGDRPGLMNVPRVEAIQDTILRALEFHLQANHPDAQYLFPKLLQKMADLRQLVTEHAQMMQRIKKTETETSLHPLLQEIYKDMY
Method in brief: as §1

[10] = qHTS assay for small molecule agonists of the antioxidant response element (ARE) signaling pathway (AID 651741; active = well fitted activation curve with a large enough effect in the signal ratio; the % refers to the signal ratio; note: potency is the fitted concentration of half-maximal effect; for activation: % of control where 0% means no effect); details: HepG2 ARE-bla reporter, beta-lactamase FRET ratio, 16 h; series mostly up to 96 µM
Method in brief: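 Beta-lactamase reporter expression driven by the antioxidant response element in HepG2 cells was detected by fluorescence with LiveBLAzer B/G FRET substrate (2 h, room temperature) following 16 h compound treatment at 37 C.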

[11] = qHTS assay for small molecule activators of the human pregnane X receptor (PXR) signaling pathway (AID 720659; call rule not given here; note: 0% is about no effect); details: DPX-2 HepG2 CYP3A4-luciferase, 24 h; series mostly up to 92.3 µM
[12] = target: Vitamin D3 receptor (Homo sapiens) (UniProt P11473); experiment: qHTS assay for small molecule antagonists of vitamin D receptor signaling (AID 588541); details: HEK293T VDR-UAS-bla, beta-lactamase ratio, antagonist mode; series mostly up to 76.7 µM;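 note: receptor activated by calcitriol during compound treatment; % is set by controls: 0 for no effect and ±100 for the full control effect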
Vitamin D3 receptor (Homo sapiens), sequence (P11473 whole entry, looked up): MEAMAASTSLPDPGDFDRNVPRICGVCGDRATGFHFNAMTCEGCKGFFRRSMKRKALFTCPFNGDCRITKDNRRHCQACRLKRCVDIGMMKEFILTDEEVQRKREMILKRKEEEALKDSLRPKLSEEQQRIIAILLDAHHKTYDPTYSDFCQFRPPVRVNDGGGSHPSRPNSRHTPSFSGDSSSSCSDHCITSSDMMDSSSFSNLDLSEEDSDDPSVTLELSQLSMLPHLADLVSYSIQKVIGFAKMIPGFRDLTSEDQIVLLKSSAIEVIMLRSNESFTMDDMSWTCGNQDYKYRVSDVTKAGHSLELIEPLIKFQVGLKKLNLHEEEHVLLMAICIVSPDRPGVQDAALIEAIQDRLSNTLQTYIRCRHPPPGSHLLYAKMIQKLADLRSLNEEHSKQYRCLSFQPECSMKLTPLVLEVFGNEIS
Method in brief: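 VDR-UAS-bla HEK293T cells (2000/well, 2% charcoal-stripped FBS) were treated with titrated compounds plus 1-alpha,25-dihydroxyvitamin D3 (50 nM or 3 nM final) for 16 h at 37 C. CCF4 beta-lactamase fluorescence was read; Hill fits gave IC50.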

[13] = target: Vitamin D3 receptor (Homo sapiens) (UniProt P11473); experiment: qHTS assay for small molecule agonists of vitamin D receptor signaling (AID 588543); details: HEK293T VDR-UAS-bla, beta-lactamase ratio, 16 h; series mostly up to 76.8 µM;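 note: 0% = DMSO basal and 100% = reference agonist control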
Method in brief: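 qHTS in agonist mode: compound titrations stimulate a VDR-driven β-lactamase reporter in HEK293T cells over 16 h at 37 °C. Response normalized to 50 nM 1α,25-dihydroxyvitamin D3 = 100%, DMSO = 0%; Hill fitting gives EC50 and maximal response.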

[14] = qHTS assay for small molecule agonists of the antioxidant response element (ARE) signaling pathway measured by Nrf2-dependant transcriptional activity - cell viability counter screen (AID 720653; active = well fitted curve in the direction sought with a large enough effect in the repeat runs; an effect the other way counts as inactive or inconclusive; note: potency is the fitted concentration of half-maximal effect); details: ARE-bla HepG2 viability, CellTiter-Glo ATP luminescence, 16 h; max response: stronger effect = lower value
Method in brief: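 ARE-bla HepG2 cells (2,000/well) rested 5 hrs at 37C/5% CO2, then exposed to compounds in DMSO for 16 hrs. Viability was read in the same wells as intracellular ATP by luminescence, 30 min at room temperature after reagent addition.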

[15] = NFAT Signaling Pathway (AID 444; active = well fitted curve in either direction with a large enough effect, not every such curve was filed as active;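 note: carbachol stimulus at about its EC50 of 1 µM final; % is set by controls: 0 for no effect and ±100 for the full control effect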); details: Jurkat NFAT-bla M1, carbachol, beta-lactamase ratio, 5 h; at 7.69 µM (top of the series) unless noted
Method in brief: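 Jurkat cells carrying an NFAT-driven β-lactamase reporter and co-transfected muscarinic M1 receptor were treated with compound plus carbachol (1 uM final, an EC50 level) for 5 h at 37 °C. CCF4 loading followed for 1 h at RT; 460/530 nm ratio gave %activity.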

[16] = target: Glucocorticoid receptor (Homo sapiens) (UniProt P04150); experiment: GR-GFP Redistribution (AID 450;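 active = compounds whose dose series gives a full or clear partial fitted curve of increased nuclear translocation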; note: potency is the fitted concentration of half-maximal effect); details: U2OS GR-GFP nuclear translocation, laser cytometry, 2 h
[17] = target: Bile acid receptor (Homo sapiens) (UniProt Q96RI1); experiment: qHTS assay for small molecule antagonists of farnesoid X receptor signaling (AID 588526); details: HEK293T FXR-UAS-bla, beta-lactamase ratio, antagonist mode; series mostly up to 76.7 µM; note: % is set by controls: 0 for no effect and ±100 for the full control effect
Bile acid receptor (Homo sapiens), sequence (Q96RI1 whole entry, looked up): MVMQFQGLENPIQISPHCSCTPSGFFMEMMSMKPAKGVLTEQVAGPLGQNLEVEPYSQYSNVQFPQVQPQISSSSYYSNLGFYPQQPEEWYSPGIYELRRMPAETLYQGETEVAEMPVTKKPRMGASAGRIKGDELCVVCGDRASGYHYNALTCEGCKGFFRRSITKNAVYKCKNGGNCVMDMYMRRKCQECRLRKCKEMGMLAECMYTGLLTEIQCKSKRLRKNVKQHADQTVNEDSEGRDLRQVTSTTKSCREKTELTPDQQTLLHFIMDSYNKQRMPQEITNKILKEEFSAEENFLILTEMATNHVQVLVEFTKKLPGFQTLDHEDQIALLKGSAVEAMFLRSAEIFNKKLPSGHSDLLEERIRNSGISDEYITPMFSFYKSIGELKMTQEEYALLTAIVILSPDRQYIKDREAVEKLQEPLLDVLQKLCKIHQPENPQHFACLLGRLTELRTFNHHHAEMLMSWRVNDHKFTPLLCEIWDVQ
Method in brief: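 Concentration-response titrations were fitted to the Hill equation for half-maximal inhibition and maximal response, with data normalised to 50 uM chenodeoxycholic acid and DMSO control wells. Cells: FXR-UAS-bla HEK293T, dialyzed FBS.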

[18] = qHTS assay for small molecule activators of the nuclear factor-kappa B (NF-kB) signaling pathway (AID 651749; active = well fitted activation curve with a large enough effect in the signal ratio; the % refers to the signal ratio; note: % of control where 0% means no effect); details: NF-kB-bla ME-180 cells, beta-lactamase FRET ratio, 16 h; stronger effect = higher value
Method in brief: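 Beta-lactamase reporter expression, controlled by NF-kB response elements in ME-180 cells, was quantified fluorometrically via FRET disruption; cells at 2,000/well had been incubated with 23 nL test compound for 16 hr.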

[19] = qHTS assay to identify small molecules that stimulate interleukin-8 (IL-8) secretion (AID 651758; active = well fitted activation curve with a large enough effect in the signal ratio; the % refers to the signal ratio; note: potency is the fitted concentration of half-maximal effect; for activation: 0% is about no effect); details: HTRF ratio (665/615); series mostly up to 92.2 µM
Method in brief: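 Quantitative HTS in THP-1 monocytic cells at 2000 cells per well, with 16 hrs compound incubation at 37 C. IL-8 in the medium was then quantified by HTRF immunoassay, read after 1-3 hrs at room temperature.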

[20] = target: Nuclear receptor ROR-gamma (Homo sapiens) (UniProt P51449); experiment: qHTS assay for small molecule antagonists of the retinoid-related orphan receptor gamma (ROR-gamma) signaling pathway (AID 651802; active = well fitted curve in the direction sought with a large enough effect; an effect the other way counts as inactive or inconclusive;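 note: CHO cells with doxycycline-induced ROR-gamma expression; luciferase reporter luminescence driven by ROR response element; % is set by controls: 0 for no effect and ±100 for the full control effect; nearly all actives have a fitted effect of over 60% in size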); details: ROR-gamma antagonist cell reporter assay; series mostly up to 92.2 µM
Nuclear receptor ROR-gamma (Homo sapiens), sequence (P51449 whole entry, looked up): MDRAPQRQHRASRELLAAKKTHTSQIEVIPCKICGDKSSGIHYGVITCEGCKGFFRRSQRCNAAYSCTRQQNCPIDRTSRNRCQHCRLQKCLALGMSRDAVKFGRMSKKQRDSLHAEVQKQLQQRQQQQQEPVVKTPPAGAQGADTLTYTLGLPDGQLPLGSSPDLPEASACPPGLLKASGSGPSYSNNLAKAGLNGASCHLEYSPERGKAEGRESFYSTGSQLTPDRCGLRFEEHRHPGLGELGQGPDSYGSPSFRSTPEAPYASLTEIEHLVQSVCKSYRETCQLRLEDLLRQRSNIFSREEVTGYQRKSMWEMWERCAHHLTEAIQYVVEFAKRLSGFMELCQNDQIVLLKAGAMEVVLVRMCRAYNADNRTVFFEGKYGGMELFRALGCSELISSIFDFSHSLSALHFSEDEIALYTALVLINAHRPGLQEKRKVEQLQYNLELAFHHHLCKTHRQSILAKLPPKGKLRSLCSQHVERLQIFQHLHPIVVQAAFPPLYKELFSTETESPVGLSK
Method in brief: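 Luciferase read-out: ONE-Glo luminescence after 30 min at room temperature, following 16hr doxycycline induction at 37C, 5% CO2 of CHO cells with TET-inducible ROR and RORE-LUC reporter; decreased luminescence = reduced reporter activity.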

COc1ccc2[nH]cc(CCNc3nc(-c4c(C)noc4C)nc4ccccc34)c2c1
Potency [1]: > 2.29 µM (inactive) | activity change, negative = inhibition [2]: -24.6% (inactive) | Potency [3]: > 46 µM (inactive)

c1ccc2c(c1)[nH]c1ccccc12
Potency [4]: > 92 µM (inactive) | Potency [5]: inactive | activation [6]: -0.462% (inactive) and 14.4% (inactive) | Potency [7]: inactive | max response [8]: -0.442% and 48.8% | Potency [9]: inactive | Potency [10]: inactive | outcome [11]: inactive

Cc1ccc(N)c([N+](=O)[O-])c1
Potency [5]: inactive | activation [6]: 2.77% (inactive) and 13.2% (inactive) | Potency [7]: inactive | max response [8]: -16.3% and -11.9% | Potency [9]: inactive | outcome [12]: inactive | outcome [13]: inactive | max response [14]: -14.8% (inactive) and -1.11% (inactive)

COc1ccc2[nH]cc(CCNc3ncncc3-c3ccccc3C(F)(F)F)c2c1
Potency [1]: > 11.4 µM (inactive) | activity change, negative = inhibition [2]: 3.8% (inactive) | activity change, negative = inhibition [15]: -3.73% (inactive) | Potency [16]: > 46 µM (inactive) | Potency [3]: > 46 µM (inactive)

CCO
outcome [17]: inactive | activation [6]: -4.6% (inactive) | Potency [7]: inactive | max response [8]: -20.9% | Potency [9]: inactive | outcome [12]: inactive | outcome [13]: inactive | Potency [10]: inactive | activation [18]: -0.227% (inactive) | Potency [19]: inactive | Potency [20]: inactive | max response [14]: 7% (inactive) | outcome [11]: inactive

COc1ccccc1CNc1ccnc(-c2cccnc2)n1
Potency [1]: > 11.4 µM (inactive) | activity change, negative = inhibition [2]: -7.12% (inactive) | activity change, negative = inhibition [15]: -4.87% (inactive) | Potency [16]: > 46 µM (inactive) | Potency [3]: > 46 µM (inactive)

CNc1ncncc1-c1ccccc1CN(C)C
Potency [1]: > 11.4 µM (inactive) | activity change, negative = inhibition [2]: 7.24% (inactive) | activity change, negative = inhibition [15]: -28.4% (inactive) | Potency [16]: > 46 µM (inactive) | Potency [3]: > 46 µM (inactive)

CN(C)c1ccc(-c2cncnc2NCCc2cnc[nH]2)cc1
activity change, negative = inhibition [2]: -28.6% (inactive) | activity change, negative = inhibition [15]: -15.1% (inactive) | Potency [16]: > 46 µM (inactive) | Potency [3]: > 46 µM (inactive)

NC1=NC(S)C2N=CN=C2N1 (stereo not drawn)
activation [6]: -9.94% (inactive) | Potency [7]: 7.08 µM (active) | outcome [12]: inactive | outcome [13]: inactive | Potency [10]: 33.5 µM (active) | activation [18]: 0.298% (inactive) | Potency [19]: 66.8 µM (active) | Potency [20]: inactive | Potency [14]: 5.01 µM (active)

OCCNCCO
Potency [4]: > 92 µM (inactive) | activation [6]: -6.89% (inactive) and -4.55% (inactive) | Potency [7]: inactive | max response [8]: 0.125% and 53.2% | Potency [9]: inactive | outcome [12]: inactive | outcome [13]: inactive | outcome [11]: inactive
